Tests used:
Experiment in all cases: DAPPL (digital affinity profiling via proximity ligation, sequencing); 10 mM Tris-HCl pH 7.5, 50 mM NaCl, 1 mM DTT, 4% glycerol, room temperature, 30 min; GST-TFs on glutathione beads, 16-mer random dsDNA library, 0.1% formaldehyde crosslink after washing; high values mean tight binding
FEV = target: T1, FEV (Homo sapiens, UniProt Q99581 1-238); details: protein: recombinant; tags: N-terminal GST; dsDNA, one strand shown
T1 sequence: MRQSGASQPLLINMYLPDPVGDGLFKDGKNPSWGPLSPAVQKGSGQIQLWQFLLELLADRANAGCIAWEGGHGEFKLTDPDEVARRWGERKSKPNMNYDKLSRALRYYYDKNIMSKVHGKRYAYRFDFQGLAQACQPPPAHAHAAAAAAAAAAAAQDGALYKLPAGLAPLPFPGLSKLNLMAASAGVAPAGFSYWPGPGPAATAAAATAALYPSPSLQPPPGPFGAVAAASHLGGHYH
Method in brief: (§1)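 Each value of binding signal is a hexamer's read frequency for a factor divided by the same hexamer's frequency in the tag-only sample. Barcoded, bead-captured GST fusions of human transcription factors made in yeast were pooled with that sample and incubated with 200 nmole of a random double-stranded 16-mer DNA library in Tris/NaCl/DTT/glycerol buffer at room temperature for 30 min. Washing, 0.1% formaldehyde crosslinking, proximity ligation, PCR and Illumina NextSeq500 sequencing followed.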

ETV5 = ETV5 (Homo sapiens, UniProt P41161 1-510); details: protein: recombinant; tags: N-terminal GST; dsDNA, one strand shown
Method in brief: as §1

HSF1 = HSF1 (Homo sapiens, UniProt Q00613 1-529); details: protein: recombinant; tags: N-terminal GST; chain copies: 3; dsDNA, one strand shown
Method in brief: as §1

SPIC = target: T2, SPIC (Homo sapiens, UniProt Q8N5J4 1-248); details: protein: recombinant; tags: N-terminal GST; dsDNA, one strand shown
T2 sequence: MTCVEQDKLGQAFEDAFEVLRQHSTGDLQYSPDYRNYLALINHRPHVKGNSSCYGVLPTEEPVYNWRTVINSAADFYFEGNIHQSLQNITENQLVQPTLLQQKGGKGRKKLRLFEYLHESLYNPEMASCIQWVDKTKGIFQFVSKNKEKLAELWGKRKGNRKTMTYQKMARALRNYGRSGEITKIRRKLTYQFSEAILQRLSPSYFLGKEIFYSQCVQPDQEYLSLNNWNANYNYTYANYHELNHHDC
Method in brief: as §1

ELF4 = ELF4 (Homo sapiens, UniProt Q99607 1-663); details: protein: recombinant; tags: N-terminal GST; dsDNA, one strand shown
Method in brief: as §1

ELK4 = target: T3, ELK4 (Homo sapiens, UniProt P28324-2 1-405); details: protein: recombinant; tags: N-terminal GST; dsDNA, one strand shown
T3 sequence: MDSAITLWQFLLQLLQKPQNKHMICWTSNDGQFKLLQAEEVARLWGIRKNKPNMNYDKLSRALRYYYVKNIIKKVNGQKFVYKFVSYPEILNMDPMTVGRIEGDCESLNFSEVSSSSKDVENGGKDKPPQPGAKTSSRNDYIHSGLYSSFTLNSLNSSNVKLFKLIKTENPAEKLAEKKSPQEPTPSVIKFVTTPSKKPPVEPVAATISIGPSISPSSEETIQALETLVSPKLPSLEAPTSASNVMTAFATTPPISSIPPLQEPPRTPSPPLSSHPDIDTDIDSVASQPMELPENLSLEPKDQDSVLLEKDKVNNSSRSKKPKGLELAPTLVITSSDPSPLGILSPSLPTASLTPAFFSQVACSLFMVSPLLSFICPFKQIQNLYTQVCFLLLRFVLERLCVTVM
Method in brief: as §1

ETV2 = target: T4, ETV2 (Homo sapiens, UniProt O00321 1-342); details: protein: recombinant; tags: N-terminal GST; dsDNA, one strand shown
T4 sequence: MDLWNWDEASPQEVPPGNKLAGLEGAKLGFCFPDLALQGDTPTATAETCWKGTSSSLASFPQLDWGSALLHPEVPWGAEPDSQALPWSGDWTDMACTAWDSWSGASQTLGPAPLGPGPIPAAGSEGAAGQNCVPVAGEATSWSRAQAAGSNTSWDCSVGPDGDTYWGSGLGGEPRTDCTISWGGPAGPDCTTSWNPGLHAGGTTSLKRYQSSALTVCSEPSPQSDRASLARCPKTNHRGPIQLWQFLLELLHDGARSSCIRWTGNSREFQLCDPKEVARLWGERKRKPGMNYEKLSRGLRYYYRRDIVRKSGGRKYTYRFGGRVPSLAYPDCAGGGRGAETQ
Method in brief: as §1

ELF3 = target: T5, ELF3 (Homo sapiens, UniProt P78545 1-371); details: protein: recombinant; tags: N-terminal GST; dsDNA, one strand shown
T5 sequence: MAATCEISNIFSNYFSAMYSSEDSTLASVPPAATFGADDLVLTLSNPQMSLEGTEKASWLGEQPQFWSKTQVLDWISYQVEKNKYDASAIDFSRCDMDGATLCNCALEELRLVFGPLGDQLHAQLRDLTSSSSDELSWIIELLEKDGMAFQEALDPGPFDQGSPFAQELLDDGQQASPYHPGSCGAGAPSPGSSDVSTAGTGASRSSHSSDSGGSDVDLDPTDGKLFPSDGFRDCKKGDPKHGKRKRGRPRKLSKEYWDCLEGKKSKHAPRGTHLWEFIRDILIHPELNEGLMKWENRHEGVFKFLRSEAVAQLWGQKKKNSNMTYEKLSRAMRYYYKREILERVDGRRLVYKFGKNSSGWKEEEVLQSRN
Method in brief: as §1

CRX = CRX (Homo sapiens, UniProt O43186 1-299); details: protein: recombinant; tags: N-terminal GST; dsDNA, one strand shown
Method in brief: as §1

ETV1 = ETV1 (Homo sapiens, UniProt P50549 1-477); details: protein: recombinant; tags: N-terminal GST; dsDNA, one strand shown
Method in brief: as §1

ERF = target: T6, ERF (Homo sapiens, UniProt P50548 1-548); details: protein: recombinant; tags: N-terminal GST; dsDNA, one strand shown
T6 sequence: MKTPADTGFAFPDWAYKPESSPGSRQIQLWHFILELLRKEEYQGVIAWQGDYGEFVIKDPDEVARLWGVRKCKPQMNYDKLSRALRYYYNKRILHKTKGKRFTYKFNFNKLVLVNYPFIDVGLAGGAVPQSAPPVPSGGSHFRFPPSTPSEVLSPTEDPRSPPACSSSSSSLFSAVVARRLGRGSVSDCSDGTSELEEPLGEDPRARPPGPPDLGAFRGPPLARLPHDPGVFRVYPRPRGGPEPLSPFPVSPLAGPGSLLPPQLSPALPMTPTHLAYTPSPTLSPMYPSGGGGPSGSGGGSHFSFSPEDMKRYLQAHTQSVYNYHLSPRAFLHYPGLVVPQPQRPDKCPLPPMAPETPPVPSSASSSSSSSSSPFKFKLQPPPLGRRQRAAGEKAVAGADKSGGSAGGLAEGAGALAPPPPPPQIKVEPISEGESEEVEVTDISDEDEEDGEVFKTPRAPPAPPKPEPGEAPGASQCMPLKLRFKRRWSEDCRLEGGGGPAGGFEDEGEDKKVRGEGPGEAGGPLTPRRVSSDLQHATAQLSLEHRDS
Method in brief: as §1

ETV3L = target: T7, ETV3L (Homo sapiens, UniProt Q6ZN32 1-361); details: protein: recombinant; tags: N-terminal GST; dsDNA, one strand shown
T7 sequence: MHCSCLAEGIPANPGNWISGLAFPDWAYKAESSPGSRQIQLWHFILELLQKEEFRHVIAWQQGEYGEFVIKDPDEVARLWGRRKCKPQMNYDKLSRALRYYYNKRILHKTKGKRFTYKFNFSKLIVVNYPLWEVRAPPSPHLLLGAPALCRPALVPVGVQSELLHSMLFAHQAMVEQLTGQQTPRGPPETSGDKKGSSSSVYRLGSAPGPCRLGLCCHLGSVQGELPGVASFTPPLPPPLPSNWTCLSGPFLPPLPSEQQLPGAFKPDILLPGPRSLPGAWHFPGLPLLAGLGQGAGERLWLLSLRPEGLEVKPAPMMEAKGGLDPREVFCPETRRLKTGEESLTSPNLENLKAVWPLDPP
Method in brief: as §1

ETS2 = target: T8, ETS2 (Homo sapiens, UniProt P15036 1-469); details: protein: recombinant; tags: N-terminal GST; dsDNA, one strand shown
T8 sequence: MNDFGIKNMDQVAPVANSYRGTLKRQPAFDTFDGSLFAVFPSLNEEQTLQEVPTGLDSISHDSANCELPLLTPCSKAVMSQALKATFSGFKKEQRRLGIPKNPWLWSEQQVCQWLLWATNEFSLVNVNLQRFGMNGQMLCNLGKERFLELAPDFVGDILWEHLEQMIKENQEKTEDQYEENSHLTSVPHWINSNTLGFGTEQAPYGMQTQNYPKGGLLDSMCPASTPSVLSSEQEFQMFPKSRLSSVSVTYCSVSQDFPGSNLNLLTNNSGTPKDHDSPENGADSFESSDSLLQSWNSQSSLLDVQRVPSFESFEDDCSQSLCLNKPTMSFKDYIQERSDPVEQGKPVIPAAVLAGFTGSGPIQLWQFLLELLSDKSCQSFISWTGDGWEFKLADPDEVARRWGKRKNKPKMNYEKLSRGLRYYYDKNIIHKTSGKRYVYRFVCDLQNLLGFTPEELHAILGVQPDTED
Method in brief: as §1

SPDEF = target: T9, SPDEF (Homo sapiens, UniProt O95238 1-335); details: protein: recombinant; tags: N-terminal GST; dsDNA, one strand shown
T9 sequence: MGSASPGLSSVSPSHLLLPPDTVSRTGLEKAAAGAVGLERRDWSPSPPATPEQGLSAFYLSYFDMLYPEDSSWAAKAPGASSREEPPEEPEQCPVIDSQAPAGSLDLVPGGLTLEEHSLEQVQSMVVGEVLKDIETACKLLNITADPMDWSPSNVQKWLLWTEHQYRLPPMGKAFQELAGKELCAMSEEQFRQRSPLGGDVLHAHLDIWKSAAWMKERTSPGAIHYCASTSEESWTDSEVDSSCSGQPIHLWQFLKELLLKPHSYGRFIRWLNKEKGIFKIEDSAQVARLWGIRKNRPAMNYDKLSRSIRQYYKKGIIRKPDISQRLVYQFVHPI
Method in brief: as §1

ETV7 = target: T10, ETV7 (Homo sapiens, UniProt Q9Y603 1-341); details: protein: recombinant; tags: N-terminal GST; dsDNA, one strand shown
T10 sequence: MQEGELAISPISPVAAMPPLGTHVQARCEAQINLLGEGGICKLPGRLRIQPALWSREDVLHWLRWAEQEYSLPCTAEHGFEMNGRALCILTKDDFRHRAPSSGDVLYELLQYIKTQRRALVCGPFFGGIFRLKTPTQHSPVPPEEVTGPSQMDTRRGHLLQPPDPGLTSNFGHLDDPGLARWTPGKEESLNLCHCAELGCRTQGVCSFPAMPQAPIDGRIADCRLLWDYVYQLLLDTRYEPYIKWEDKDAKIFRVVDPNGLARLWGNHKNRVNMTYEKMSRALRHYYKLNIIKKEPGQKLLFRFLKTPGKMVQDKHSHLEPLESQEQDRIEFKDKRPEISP
Method in brief: as §1

ELF5 = target: T11, ELF5 (Homo sapiens, UniProt Q9UKW6-2 1-255); details: protein: recombinant; tags: N-terminal GST; dsDNA, one strand shown
T11 sequence: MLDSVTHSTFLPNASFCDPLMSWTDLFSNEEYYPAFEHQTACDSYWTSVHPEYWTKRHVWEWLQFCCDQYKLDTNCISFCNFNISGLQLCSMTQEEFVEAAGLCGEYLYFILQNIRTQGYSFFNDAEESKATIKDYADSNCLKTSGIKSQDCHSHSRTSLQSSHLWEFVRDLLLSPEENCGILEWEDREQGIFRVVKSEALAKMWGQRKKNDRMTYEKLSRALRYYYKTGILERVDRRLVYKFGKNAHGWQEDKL
Method in brief: as §1

ETV3 = target: T12, ETV3 (Homo sapiens, UniProt P41162-2 1-143); details: protein: recombinant; tags: N-terminal GST; dsDNA, one strand shown
T12 sequence: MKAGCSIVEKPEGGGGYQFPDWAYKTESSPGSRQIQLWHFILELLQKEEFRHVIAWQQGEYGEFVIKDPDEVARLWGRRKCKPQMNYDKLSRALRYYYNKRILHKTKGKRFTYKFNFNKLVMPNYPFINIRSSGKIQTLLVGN
Method in brief: as §1

ETV6 = ETV6 (Homo sapiens, UniProt P41212 1-452); details: protein: recombinant; tags: N-terminal GST; dsDNA, one strand shown
Method in brief: as §1

Chain of ELF4 (Q99607 whole entry): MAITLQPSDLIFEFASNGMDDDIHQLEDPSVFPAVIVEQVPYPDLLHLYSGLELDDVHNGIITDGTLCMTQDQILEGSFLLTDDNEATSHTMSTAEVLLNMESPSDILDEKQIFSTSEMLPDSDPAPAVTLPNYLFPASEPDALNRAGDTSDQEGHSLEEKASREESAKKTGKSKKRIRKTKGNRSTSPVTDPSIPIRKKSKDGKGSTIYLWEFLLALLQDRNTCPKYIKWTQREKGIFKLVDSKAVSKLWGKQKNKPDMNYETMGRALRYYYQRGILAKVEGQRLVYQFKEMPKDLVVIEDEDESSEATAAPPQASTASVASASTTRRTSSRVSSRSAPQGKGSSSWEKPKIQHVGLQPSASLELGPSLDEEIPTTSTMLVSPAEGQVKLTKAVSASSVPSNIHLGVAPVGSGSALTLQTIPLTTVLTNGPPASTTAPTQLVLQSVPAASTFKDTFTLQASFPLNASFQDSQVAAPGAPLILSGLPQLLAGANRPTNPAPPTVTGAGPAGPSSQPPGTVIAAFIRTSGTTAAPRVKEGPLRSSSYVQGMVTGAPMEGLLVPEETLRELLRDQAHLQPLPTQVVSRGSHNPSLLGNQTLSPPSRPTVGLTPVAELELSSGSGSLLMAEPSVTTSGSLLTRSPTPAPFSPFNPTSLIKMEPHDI
Chain of ETV6 (P41212 whole entry): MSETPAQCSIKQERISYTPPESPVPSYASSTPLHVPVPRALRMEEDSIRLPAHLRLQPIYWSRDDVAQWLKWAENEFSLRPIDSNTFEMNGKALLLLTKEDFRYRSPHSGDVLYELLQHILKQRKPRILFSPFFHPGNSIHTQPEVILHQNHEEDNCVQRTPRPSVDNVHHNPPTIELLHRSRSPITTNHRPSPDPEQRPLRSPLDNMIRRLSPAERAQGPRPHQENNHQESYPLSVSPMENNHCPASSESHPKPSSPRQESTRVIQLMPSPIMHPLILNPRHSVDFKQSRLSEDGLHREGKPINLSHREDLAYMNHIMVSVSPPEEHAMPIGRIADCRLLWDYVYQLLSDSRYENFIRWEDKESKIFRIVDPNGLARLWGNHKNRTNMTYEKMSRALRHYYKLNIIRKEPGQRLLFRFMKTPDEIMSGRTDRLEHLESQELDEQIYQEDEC
Chain of ETV5 (P41161 whole entry): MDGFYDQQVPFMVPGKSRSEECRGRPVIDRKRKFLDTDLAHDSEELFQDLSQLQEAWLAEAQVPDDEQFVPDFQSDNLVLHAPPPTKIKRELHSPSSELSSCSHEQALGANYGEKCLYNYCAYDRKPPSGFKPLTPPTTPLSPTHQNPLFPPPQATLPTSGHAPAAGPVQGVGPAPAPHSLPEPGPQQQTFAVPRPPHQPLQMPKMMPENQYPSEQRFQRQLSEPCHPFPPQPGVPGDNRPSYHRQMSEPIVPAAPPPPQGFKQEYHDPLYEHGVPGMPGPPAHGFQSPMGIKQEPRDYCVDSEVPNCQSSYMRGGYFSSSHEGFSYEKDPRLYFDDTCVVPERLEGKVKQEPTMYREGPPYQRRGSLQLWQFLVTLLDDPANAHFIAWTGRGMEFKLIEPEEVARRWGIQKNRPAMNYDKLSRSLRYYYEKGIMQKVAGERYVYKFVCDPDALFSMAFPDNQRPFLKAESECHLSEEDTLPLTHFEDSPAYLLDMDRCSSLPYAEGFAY
Chain of HSF1 (Q00613 whole entry): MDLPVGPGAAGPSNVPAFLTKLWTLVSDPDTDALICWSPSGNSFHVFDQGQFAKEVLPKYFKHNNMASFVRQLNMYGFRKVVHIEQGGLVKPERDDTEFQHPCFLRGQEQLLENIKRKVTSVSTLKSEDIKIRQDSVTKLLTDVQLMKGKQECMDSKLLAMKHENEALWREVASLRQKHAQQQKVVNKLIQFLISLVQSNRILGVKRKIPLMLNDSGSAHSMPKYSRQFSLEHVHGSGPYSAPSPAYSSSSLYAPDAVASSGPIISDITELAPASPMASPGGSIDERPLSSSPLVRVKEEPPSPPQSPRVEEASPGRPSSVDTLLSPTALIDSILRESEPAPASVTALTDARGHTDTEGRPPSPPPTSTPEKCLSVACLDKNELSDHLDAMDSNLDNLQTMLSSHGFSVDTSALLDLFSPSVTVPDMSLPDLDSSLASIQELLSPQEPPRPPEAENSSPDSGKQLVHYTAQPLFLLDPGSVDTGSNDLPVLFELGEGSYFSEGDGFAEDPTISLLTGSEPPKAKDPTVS
Chain of CRX (O43186 whole entry): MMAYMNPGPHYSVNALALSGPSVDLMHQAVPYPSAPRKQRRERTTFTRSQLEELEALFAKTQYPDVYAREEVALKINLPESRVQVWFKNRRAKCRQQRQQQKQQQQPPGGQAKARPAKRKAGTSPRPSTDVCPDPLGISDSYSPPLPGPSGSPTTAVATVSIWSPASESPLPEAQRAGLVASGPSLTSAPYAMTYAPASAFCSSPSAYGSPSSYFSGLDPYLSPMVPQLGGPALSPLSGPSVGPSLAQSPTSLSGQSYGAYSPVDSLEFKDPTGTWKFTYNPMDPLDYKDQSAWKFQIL
Chain of ETV1 (P50549 whole entry): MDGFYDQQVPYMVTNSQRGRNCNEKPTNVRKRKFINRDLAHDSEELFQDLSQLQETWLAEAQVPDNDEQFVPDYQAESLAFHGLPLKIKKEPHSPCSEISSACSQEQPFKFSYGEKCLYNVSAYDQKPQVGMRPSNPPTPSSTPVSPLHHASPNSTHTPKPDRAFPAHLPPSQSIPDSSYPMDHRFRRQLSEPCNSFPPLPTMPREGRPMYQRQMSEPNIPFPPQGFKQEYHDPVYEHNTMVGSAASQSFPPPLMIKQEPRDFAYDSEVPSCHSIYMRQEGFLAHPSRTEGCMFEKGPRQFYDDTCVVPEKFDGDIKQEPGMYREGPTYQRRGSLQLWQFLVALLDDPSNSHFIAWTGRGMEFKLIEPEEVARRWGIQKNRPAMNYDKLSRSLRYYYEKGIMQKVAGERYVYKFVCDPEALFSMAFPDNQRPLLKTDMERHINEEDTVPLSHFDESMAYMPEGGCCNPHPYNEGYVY

Question: For TTGTAT, which binding signal (FEV) is on record?
Answer: 1.26 fold enrichment (6-mer frequency, TF over GST control)

Question: What about the binding signal (ETV5) of the same sequence?
Answer: 1.26 fold enrichment (6-mer frequency, TF over GST control)

Question: And the binding signal (HSF1)?
Answer: 1.21 fold enrichment (6-mer frequency, TF over GST control)

Question: And the binding signal (SPIC)?
Answer: 1.28 fold enrichment (6-mer frequency, TF over GST control)

Question: What about the binding signal (ELF4) of the same sequence?
Answer: 1.35 fold enrichment (6-mer frequency, TF over GST control)

Question: What about the binding signal (ELK4) of the same sequence?
Answer: 1.43 fold enrichment (6-mer frequency, TF over GST control)

Question: And the binding signal (ETV2)?
Answer: 1.4 fold enrichment (6-mer frequency, TF over GST control)

Question: What about the binding signal (ELF3) of the same sequence?
Answer: 1.34 fold enrichment (6-mer frequency, TF over GST control)

Question: What about the binding signal (CRX) of the same sequence?
Answer: 1.42 fold enrichment (6-mer frequency, TF over GST control)

Question: What about the binding signal (ETV1) of the same sequence?
Answer: 1.3 fold enrichment (6-mer frequency, TF over GST control)

Question: And the binding signal (ERF)?
Answer: 1.28 fold enrichment (6-mer frequency, TF over GST control)

Question: And the binding signal (ETV3L)?
Answer: 1.37 fold enrichment (6-mer frequency, TF over GST control)

Question: And the binding signal (ETS2)?
Answer: 1.4 fold enrichment (6-mer frequency, TF over GST control)

Question: And the binding signal (SPDEF)?
Answer: 1.41 fold enrichment (6-mer frequency, TF over GST control)

Question: And the binding signal (ETV7)?
Answer: 1.21 fold enrichment (6-mer frequency, TF over GST control)

Question: What about the binding signal (ELF5) of the same sequence?
Answer: 1.35 fold enrichment (6-mer frequency, TF over GST control)

Question: And the binding signal (ETV3)?
Answer: 1.41 fold enrichment (6-mer frequency, TF over GST control)

Question: And the binding signal (ETV6)?
Answer: 1.25 fold enrichment (6-mer frequency, TF over GST control)

Reference: article PMC7862700, “An all-to-all approach to the identification of sequence-specific readers for epigenetic DNA modifications on cytosine”
